Experimental data from PubChem BioAssay.
The source made the active and inactive calls.

Legend:
[1] = system: Plasmodium falciparum Sir2 (PF13_0152, Sir2A); experiment: pfSir2 binders on small-molecule microarrays, primary screen, biochemical, small-molecule microarray, 635 nm fluorescence (AID 1098); settings: small-molecule microarray binding, fluorescence 635 nm; higher = more signal;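 also: score merges spot fluorescence intensity with its signal-to-noise ratio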
[2] = small-molecule microarray binders of probe aDKK1, primary screen, biochemical, biotinylated probe, 635/667 nm fluorescence (AID 1099); settings: higher = more signal;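 also: score merges 667nm spot fluorescence with signal to noise across triplicate slides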
[3] = small-molecule microarray binders of probe aCHRDL2, primary screen, biochemical, biotinylated probe, 635/667 nm fluorescence (AID 1100); settings: higher = more signal
[4] = splicing luciferase reporter signal modulators, primary screen, spliceosome inhibition project, cell-based, HEK293, splice +/- reporter (AID 1101); settings: luminescence, 24 h, higher = more signal, called active from +8 up or from −8 down;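 also: HEK293 cells carrying a splicing-competent luciferase reporter gene; test concentration not given here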
[5] = target: Fibroblast growth factor 10 (Homo sapiens) (UniProt O15520); experiment: FGF10 binders on small-molecule microarrays, primary screen, biochemical, small-molecule microarray, 635 nm fluorescence (AID 1102); settings: FGF10 binding, fluorescence 635 nm, higher = more signal
[6] = system: glycogen synthase kinase-3 (GSK3A per assay name; protocol says GSK3B); experiment: GSK3 binders on small-molecule microarrays, primary screen, biochemical, small-molecule microarray, 635 nm fluorescence, GSK3A (AID 1103); settings: small-molecule microarray binding, fluorescence 635 nm; higher = more signal; also: the record names both GSK3A and GSK3B
[7] = target: Epidermal growth factor receptor (Homo sapiens) (UniProt P00533); experiment: EGFR binders on small-molecule microarrays, primary screen, biochemical, small-molecule microarray, 635 nm fluorescence (AID 1104); settings: EGFR binding, higher = more signal;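 also: score merges 667 nm emission intensity with spot signal to noise over triplicate slides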
[8] = target: Follistatin-related protein 3 (Homo sapiens) (UniProt O95633); experiment: FSTL3 binders on small-molecule microarrays, primary screen, biochemical, small-molecule microarray, 635 nm fluorescence (AID 1105); settings: FSTL3 binding, higher = more signal;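 also: score merges emission near 667 nm and signal to noise per printed spot across three slides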
[9] = target: Dickkopf-related protein 1 (Homo sapiens) (UniProt O94907); experiment: DKK1 binders on small-molecule microarrays, primary screen, biochemical, small-molecule microarray, 635 nm fluorescence scan (AID 1106); settings: DKK1 binding, higher = more signal;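 also: score merges emission near 667 nm with signal to noise over three replicate slides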
[10] = system: Inhibin beta A chain (activin A); experiment: INHBA (activin A) binders on microarrays, primary screen, biochemical, small-molecule microarray, 635 nm fluorescence scan (AID 1107); settings: small-molecule microarray binding, higher = more signal;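 also: mouse activin A protein probed at 4.33 µg/mL on printed slides; score merges bound-protein fluorescence near 667 nm with spot signal-to-noise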
[11] = system: Human papillomavirus type 1a protein E7 (residues 44-93); experiment: HPV1a E7 fragment binders on microarrays, primary screen, biochemical, small-molecule microarray, residues 44-93, 635 nm fluorescence (AID 1108); settings: small-molecule microarray binding, fluorescence 635 nm; higher = more signal;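 also: E7 fragment applied at 1 µg/mL in TBST for 1 h at 4 C; score combines spot fluorescence with its signal to noise ratio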
[12] = modulators of HCV replicon luciferase signal, primary screen, HCV replication inhibitor project, Huh7 cells, luciferase reporter (AID 1109); settings: 48 h, higher = more signal;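 also: huh7 hepatoma cells harbouring a luciferase neomycin HCV replicon reporter; luciferase luminescence as measure of HCV replicon replication; test concentration not given here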
[13] = target: Left-right determination factor 2 (Homo sapiens) (UniProt O00292); experiment: LEFTY2 binders on small-molecule microarrays, primary screen, biochemical, small-molecule microarray, 635 nm fluorescence scan (AID 1110); settings: LEFTY2 binding, higher = more signal
[14] = target: Calmodulin-1 (Homo sapiens) (UniProt P0DP23); experiment: CALM1 binders on microarrays, EGTA buffer, profiling panel, biochemical, small-molecule microarray, Cy5-labelled CALM1 (AID 1111); settings: Cy5-CALM1 binding fluorescence, higher = more signal;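 also: labelled calmodulin applied in Tris saline Tween buffer holding calcium plus EGTA and DTT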
[15] = target: Calmodulin-1 (Homo sapiens) (UniProt P0DP23); experiment: calcium-bound CALM1 binders on microarrays, profiling panel, artefact control for SMM control-protein annotation, biochemical, small-molecule microarray, Cy5-labelled CALM1, plus calcium (AID 1112); settings: Cy5-CALM1 binding fluorescence, higher = more signal;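 also: score merges spot fluorescence with signal to noise from triplicate slides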
[16] = small-molecule microarray binders of probe aWnt5a, primary screen, biochemical, biotinylated probe, 635/667 nm fluorescence (AID 1113); settings: higher = more signal;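 also: score merges 667 nm fluorescence intensity with signal-to-noise per printed feature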
[17] = small-molecule microarray binders of probe aShh, primary screen, biochemical, biotinylated probe, 635/667 nm fluorescence (AID 1114); settings: higher = more signal;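 also: probe is biotin-labelled aShh protein from a stem cell growth factor screen; measures binding of labelled protein to compounds printed on the slide; score merges feature fluorescence at 667 nm with signal-to-noise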
[18] = small-molecule microarray binders of probe aNog, primary screen, biochemical, biotinylated probe, 635/667 nm fluorescence (AID 1115); settings: higher = more signal;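 also: probe is biotinylated aNog protein used at 0.15 µg/mL for 1 h at 4 C; z-score combines 667 nm fluorescence of each spot with its signal to noise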
[19] = target: Torsin-1A-interacting protein 1 (Homo sapiens) (UniProt Q5JTV8); experiment: LAP1 binders from COS7 cell lysate, primary screen, small-molecule microarray, 635/667 nm fluorescence (AID 1116); settings: COS7-hLAP1 lysate binding, 635 nm fluorescence, higher = more signal
[20] = target: Alpha-bungarotoxin (Bungarus multicinctus) (UniProt P60615); experiment: alpha-bungarotoxin binders on microarray, profiling panel, artefact control for SMM control protein annotation, biochemical, small-molecule microarray, Alexa647 label, 635/667 nm fluorescence (AID 1117); settings: alpha-BTX-A647 binding fluorescence, higher = more signal
Sequence of Alpha-bungarotoxin (Bungarus multicinctus) (P60615 whole entry, looked up): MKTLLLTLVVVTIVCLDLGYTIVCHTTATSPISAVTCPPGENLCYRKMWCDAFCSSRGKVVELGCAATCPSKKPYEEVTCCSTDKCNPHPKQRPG

Sequence of Dickkopf-related protein 1 (Homo sapiens) (O94907 whole entry, looked up): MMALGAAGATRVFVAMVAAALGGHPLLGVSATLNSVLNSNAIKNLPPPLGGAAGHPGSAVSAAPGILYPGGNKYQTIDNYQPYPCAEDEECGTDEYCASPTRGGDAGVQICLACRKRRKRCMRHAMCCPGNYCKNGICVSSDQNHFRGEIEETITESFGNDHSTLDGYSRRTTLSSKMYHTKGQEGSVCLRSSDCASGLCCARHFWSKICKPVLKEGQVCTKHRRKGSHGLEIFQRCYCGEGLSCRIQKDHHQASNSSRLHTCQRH
Sequence of Left-right determination factor 2 (Homo sapiens) (O00292 whole entry, looked up): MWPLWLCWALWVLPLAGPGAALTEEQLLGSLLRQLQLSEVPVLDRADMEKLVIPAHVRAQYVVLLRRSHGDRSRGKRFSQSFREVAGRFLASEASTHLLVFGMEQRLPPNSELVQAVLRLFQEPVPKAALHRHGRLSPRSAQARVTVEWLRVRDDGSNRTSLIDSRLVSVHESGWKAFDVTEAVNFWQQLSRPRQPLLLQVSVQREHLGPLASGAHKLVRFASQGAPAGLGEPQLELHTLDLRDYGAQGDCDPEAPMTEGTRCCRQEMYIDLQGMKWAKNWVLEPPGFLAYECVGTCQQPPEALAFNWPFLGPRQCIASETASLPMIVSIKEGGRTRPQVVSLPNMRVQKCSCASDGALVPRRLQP
Sequence of Torsin-1A-interacting protein 1 (Homo sapiens) (Q5JTV8 whole entry, looked up): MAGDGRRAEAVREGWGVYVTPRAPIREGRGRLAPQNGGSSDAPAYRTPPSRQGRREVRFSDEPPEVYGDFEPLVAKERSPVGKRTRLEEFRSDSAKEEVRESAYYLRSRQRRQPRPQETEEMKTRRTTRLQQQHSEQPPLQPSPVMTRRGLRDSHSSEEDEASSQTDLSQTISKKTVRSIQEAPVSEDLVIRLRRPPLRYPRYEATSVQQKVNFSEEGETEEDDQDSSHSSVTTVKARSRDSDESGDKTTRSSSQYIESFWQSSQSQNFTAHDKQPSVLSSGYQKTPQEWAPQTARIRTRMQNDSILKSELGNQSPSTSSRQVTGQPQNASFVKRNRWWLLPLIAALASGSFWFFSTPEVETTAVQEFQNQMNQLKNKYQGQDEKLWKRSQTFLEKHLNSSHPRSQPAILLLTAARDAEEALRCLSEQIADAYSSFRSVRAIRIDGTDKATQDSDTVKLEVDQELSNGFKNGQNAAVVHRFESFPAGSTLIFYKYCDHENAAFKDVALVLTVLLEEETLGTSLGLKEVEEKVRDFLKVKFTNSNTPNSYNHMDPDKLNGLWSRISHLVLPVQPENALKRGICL
Sequence of Follistatin-related protein 3 (Homo sapiens) (O95633 whole entry, looked up): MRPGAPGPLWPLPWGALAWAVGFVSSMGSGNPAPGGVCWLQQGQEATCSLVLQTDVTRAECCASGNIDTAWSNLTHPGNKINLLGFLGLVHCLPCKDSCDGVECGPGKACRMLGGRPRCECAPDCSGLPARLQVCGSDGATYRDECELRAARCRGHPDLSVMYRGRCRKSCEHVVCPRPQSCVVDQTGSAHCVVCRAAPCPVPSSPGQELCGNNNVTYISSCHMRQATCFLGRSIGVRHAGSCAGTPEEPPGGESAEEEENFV
Sequence of Epidermal growth factor receptor (Homo sapiens) (P00533 whole entry, looked up): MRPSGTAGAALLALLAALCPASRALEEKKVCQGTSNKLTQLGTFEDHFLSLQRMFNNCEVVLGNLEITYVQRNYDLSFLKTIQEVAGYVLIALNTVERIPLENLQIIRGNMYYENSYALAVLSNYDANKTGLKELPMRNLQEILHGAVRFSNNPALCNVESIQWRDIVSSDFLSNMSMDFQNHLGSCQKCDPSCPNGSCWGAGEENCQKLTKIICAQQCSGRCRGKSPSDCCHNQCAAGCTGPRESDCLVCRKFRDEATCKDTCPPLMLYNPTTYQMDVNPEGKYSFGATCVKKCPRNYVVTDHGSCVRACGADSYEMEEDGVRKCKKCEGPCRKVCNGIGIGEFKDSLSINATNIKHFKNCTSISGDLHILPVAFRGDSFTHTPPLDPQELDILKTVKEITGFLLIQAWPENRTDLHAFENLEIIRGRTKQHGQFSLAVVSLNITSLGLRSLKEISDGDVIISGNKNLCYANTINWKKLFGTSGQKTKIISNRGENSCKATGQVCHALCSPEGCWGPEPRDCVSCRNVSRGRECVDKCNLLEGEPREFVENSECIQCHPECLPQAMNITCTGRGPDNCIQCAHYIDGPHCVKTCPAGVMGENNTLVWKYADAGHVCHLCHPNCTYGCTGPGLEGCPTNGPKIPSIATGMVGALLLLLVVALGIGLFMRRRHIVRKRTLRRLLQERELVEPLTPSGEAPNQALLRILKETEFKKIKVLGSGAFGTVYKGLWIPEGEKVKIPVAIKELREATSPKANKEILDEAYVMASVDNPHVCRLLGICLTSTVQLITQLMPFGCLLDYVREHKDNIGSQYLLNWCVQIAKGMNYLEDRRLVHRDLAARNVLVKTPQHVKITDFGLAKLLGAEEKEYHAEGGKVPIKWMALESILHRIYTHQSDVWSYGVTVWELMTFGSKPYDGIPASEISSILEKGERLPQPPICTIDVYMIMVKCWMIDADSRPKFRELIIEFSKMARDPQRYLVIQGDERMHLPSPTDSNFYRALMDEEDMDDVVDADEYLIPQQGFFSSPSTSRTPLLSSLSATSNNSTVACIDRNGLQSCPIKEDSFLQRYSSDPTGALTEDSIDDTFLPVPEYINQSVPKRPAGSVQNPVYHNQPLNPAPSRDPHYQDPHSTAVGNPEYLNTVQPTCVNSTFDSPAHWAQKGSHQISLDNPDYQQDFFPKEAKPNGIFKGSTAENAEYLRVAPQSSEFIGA
Sequence of Fibroblast growth factor 10 (Homo sapiens) (O15520 whole entry, looked up): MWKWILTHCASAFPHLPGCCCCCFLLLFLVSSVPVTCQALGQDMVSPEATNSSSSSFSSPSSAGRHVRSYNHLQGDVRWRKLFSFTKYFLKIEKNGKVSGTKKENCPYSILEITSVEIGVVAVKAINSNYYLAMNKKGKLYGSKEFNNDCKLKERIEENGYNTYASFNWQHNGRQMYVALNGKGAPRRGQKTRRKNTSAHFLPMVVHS

Row | SMILES | composite z-score [1] | composite z-score [2] | composite z-score [3] | z-score [4] | composite z-score [5] | composite z-score [6] | composite z-score [7] | composite z-score [8] | composite z-score [9] | composite z-score [10] | composite z-score [11] | z-score [12] | composite z-score [13] | composite z-score [14] | composite z-score [15] | composite z-score [16] | composite z-score [17] | composite z-score [18] | composite z-score [19] | composite z-score [20]
1 | COc1ccc(NC(=O)O[C@H]2[C@H](OC(=O)Nc3ccccc3)[C@H](OC(=O)Nc3ccccc3)[C@@H](OC)O[C@@H]2CO)cc1 | 1.58 | 0.891 | 0.816 | -0.0162 (inactive) | 1.27 | 1.07 | -0.171 | 0.806 | 0.426 | 0.593 | 1.25 | -2.76 | 0.249 | 0.692 | -0.17 | 0.161 | 0.163 | -0.413 | 0.634 | 1.12
2 | CCOC(=O)C[C@H]1[C@H](OC(=O)c2ccccc2-c2ccccc2)[C@@H](NC(=O)C2CCCCC2)c2cc(OCCCO)ccc2N1C(=O)Cc1ccc(OC)cc1 | -0.0395 | -0.189 | 0.0017 | -0.0496 (inactive) | 0.0134 | -0.625 | 0.0178 | 0.138 | -0.259 | 0.489 | -0.312 | -1.44 | -0.0221 | -0.0561 | -0.326 | -0.12 | -0.2 | -0.136 | 0.3 | -0.0654
3 | COCCOC(=O)N1C(=O)[C@@]2(c3cc(C#CC4=CCCCC4)ccc31)[C@H](c1ccccc1OCCO)N1[C@H](c3ccccc3)[C@H](c3ccccc3)OC(=O)[C@H]1[C@@H]2C(=O)Nc1nc2ccccc2s1 | 1.09 | -0.148 | -0.226 | -1.62 (inactive) | 1.08 | 0.69 | 0.416 | 0.981 | 0.506 | 0.936 | 1.33 | -2.23 | 0.526 | 1.36 | 0.13 | -0.0236 | 0.0253 | 0.904 | 0.666 | 1.48
4 | Cc1ccc(S[C@]2(C(=O)O)CC(=O)N(C3Cc4ccccc4C3)[C@@H]2c2ccc(CO)cc2)cc1 | 1.02 | 0.526 | 1.08 | 0.2 (inactive) | 0.0926 | -0.775 | -0.846 | -0.946 | -1.69 | 1.19 | 0.0922 | -0.0907 | -1.07 | 0.967 | 1.1 | 0.0077 | -0.0322 | 0.649 | 0.0148 | 0.0125
5 | CC(C)(C)N1CC=CC23O[C@@H]4C=CCCOC(=O)C4[C@H]2C(=O)N(CCO)[C@@H]3C1=O (stereo not given in full) | -1.04 | -0.106 | -0.254 | 0.288 (inactive) | -0.385 | -0.649 | -0.306 | -0.959 | -0.492 | 0.0863 | -0.282 | 0.361 | -0.475 | -0.504 | -0.511 | -0.0924 | -0.0146 | 0.0417 | -0.108 | 1.37
